{"source": "ChEMBL document CHEMBL3988442", "about": "“University of Dundee, Small-Polar-MMV Screening Library” (2021)", "data": [{"target": "T1, Aspartate--tRNA(Asp/Asn) ligase (Mycobacterium tuberculosis (strain ATCC 25618 / H37Rv)) (UniProt P9WFW3)", "T1 sequence (whole entry)": "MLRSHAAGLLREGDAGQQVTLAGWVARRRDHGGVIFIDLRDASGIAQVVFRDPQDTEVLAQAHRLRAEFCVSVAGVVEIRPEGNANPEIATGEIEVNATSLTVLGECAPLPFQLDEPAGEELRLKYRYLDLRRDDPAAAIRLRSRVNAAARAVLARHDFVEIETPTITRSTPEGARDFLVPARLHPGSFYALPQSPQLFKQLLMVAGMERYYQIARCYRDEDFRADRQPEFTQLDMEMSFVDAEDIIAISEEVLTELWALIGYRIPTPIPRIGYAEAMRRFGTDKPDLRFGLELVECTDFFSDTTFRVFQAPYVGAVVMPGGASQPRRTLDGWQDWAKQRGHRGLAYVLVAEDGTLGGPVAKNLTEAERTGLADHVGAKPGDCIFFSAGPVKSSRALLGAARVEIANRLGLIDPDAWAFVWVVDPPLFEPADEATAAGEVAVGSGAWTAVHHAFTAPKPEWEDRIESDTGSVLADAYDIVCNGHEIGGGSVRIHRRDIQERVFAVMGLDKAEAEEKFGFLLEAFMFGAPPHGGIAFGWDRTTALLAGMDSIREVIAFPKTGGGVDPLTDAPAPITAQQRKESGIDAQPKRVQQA", "assay": "Assay for Asp RNA synthetase-1 from Mycobacterium tuberculosis", "format": "functional", "parameters": "scale not given: direction of the effect not stated beside the values", "conditions": "30 µM", "units": {"Percent Effect": "%"}, "values": [{"smiles": "O=c1nc(SCc2cccnc2)c2c(n1CCO)CCC2", "Percent Effect": -12}, {"smiles": "c1ccc(Cn2ccnc2CN2CCCC2c2noc(C3CC3)n2)cc1", "note": "(stereo not drawn)", "Percent Effect": 6.6}, {"smiles": "Cc1nc(N2CCCC2)nc2c1CCN(C(=O)CC1CC1)CC2", "Percent Effect": -1.6}, {"smiles": "O=C(O)CCc1cccc(C2CCCN2Cc2ccc(F)c(F)c2)n1", "note": "(stereo not drawn)", "Percent Effect": -0.372}, {"smiles": "c1ccc(-c2nnn3c2COC(CNCC2CCOCC2)C3)cc1", "note": "(stereo not drawn)", "Percent Effect": 2.63}, {"smiles": "CC(C)n1c(=O)nc2n1C(=O)N(c1ccc(F)cc1)C2", "Percent Effect": 2.49}, {"smiles": "Cc1cc2n(n1)CC(CNCc1ccc(-n3cccn3)nc1)CN2", "note": "(stereo not drawn)", "Percent Effect": -2.59}, {"smiles": "Cn1cc(-c2nc(CN3CCN(CCO)CC3)cs2)cn1", "Percent Effect": -2.15}, {"smiles": "CC(NC(=O)C1=NN(C)C(=O)CC1)c1ccc(Cl)cc1Cl", "note": "(stereo not drawn)", "Percent Effect": -11.1}, {"smiles": "O=C(C1=CCCC1)N1C[C@H](Oc2cccnc2)[C@H]2OCCC[C@H]21", "Percent Effect": -2.63}, {"smiles": "CC(C)C(C(=O)N1CCCN(Cc2nccn2C)CC1)N1CCCC1", "note": "(stereo not drawn)", "Percent Effect": -3.15}, {"smiles": "Cc1cc2c(cc1C)C(NCc1nnc3n1CCCCC3)CCCO2", "note": "(stereo not drawn)", "Percent Effect": 0.212}, {"smiles": "CN(C)c1nc2c(c(=O)[nH]1)CCN(C(=O)c1cccc3nccnc13)C2", "Percent Effect": 4.01}, {"smiles": "c1ccc2sc(CN3CCCC3c3noc(C4CC4)n3)nc2c1", "note": "(stereo not drawn)", "Percent Effect": -1.34}, {"smiles": "OCCn1cc(CN2CCN(CCOc3ccccc3F)CC2)cn1", "Percent Effect": -0.699}, {"smiles": "O=C(c1cnoc1)N1CCC[C@]2(C[C@@H](OCc3ccccn3)CO2)C1", "Percent Effect": -4.58}, {"smiles": "O=C(c1cc(C2CC2)[nH]n1)N1CCCC(n2cncn2)C1", "note": "(stereo not drawn)", "Percent Effect": -3.08}, {"smiles": "Cc1noc(C2CCN(C(=O)c3ccc(NC4CC4)nc3)CC2)n1", "Percent Effect": 1.21}, {"smiles": "CC1CCCCN1Cc1ccc(-c2ccccc2C(=O)O)cc1", "note": "(stereo not drawn)", "Percent Effect": 5.63}, {"smiles": "Cn1ccnc1CN(CCCO)C1CCCc2ccccc21", "note": "(stereo not drawn)", "Percent Effect": 3.32}, {"smiles": "Cc1noc(C)c1CN1CCc2nn(C(C)C)c(=O)cc2C1", "Percent Effect": 7.84}, {"smiles": "O=C(c1cc(COc2ccc3c(c2)OCO3)[nH]n1)N1CC=CC1CO", "note": "(stereo not drawn)", "Percent Effect": 1.75}, {"smiles": "CCn1c(C(=O)N2CCN(CC(C)O)CC2)cc2ccccc21", "note": "(stereo not drawn)", "Percent Effect": -4.64}, {"smiles": "O=C(NCc1ccccc1CN1CCC(O)CC1)Nc1cccnc1", "Percent Effect": 1.28}, {"smiles": "O[C@]1(c2ccccn2)CC[C@@H]2CN(Cc3cccc4ncccc34)C[C@@H]21", "Percent Effect": 0.581}, {"smiles": "COCCN(Cc1nc2c(cnn2C)c(=O)[nH]1)Cc1ccco1", "Percent Effect": 0.88}, {"smiles": "O=C(CSCC1CC1)N1CCCC(c2nccn2Cc2ccncc2)C1", "note": "(stereo not drawn)", "Percent Effect": -7.86}, {"smiles": "Cn1ncc2c(=O)[nH]c(CN(Cc3cccc(F)c3)C3CC3)nc21", "Percent Effect": -6.19}, {"smiles": "Cc1nc(C2CCCN2CC(=O)NCCOc2ccccc2)no1", "note": "(stereo not drawn)", "Percent Effect": 1.81}, {"smiles": "c1ccc(-n2ncc(CN3CCCC3Cn3cccn3)n2)cc1", "note": "(stereo not drawn)", "Percent Effect": -5.28}, {"smiles": "CCCS(=O)(=O)N1CCC2(CC1)CN(c1ccccn1)CCO2", "Percent Effect": 2.47}, {"smiles": "CC(C)C(=O)N1CCN(Cc2cc(-c3ccncc3)nn2C)CC1", "Percent Effect": 0.491}, {"smiles": "O=C(NC1CC1)N1CCc2ncnc(-c3ccncc3)c2CC1", "Percent Effect": 5.15}, {"smiles": "CC(C)CC(=O)N1CCc2nc(N3CCOCC3)nc(NC(C)C)c2C1", "Percent Effect": -3.63}, {"smiles": "CC(=O)c1c(F)cccc1N1CCC(Cc2cccnc2)CC1", "Percent Effect": 0.661}, {"smiles": "O=C1COC2(CCN(Cc3ccoc3)CC2)CN1c1ccsc1", "Percent Effect": 4.25}, {"smiles": "Cc1cnn(CCC(=O)N2CCCN(c3cccnn3)CC2)c1", "Percent Effect": -0.568}, {"smiles": "Cc1nc(-c2ccsc2)ccc1C(=O)NCCN1CCOCC1", "Percent Effect": -2.94}, {"smiles": "Cc1oc(C)c(C(=O)NCc2cccc(NC(=O)CN(C)C)c2)c1C", "Percent Effect": -5.4}]}, {"target": "Shiga toxin 2 (Escherichia coli O157:H7) (UniProt P09385+P09386)", "assay": "E. coli 0.157:H7 Shiga Toxin SOP - stx2 screening assay", "format": "functional", "parameters": "scale not given: direction of the effect not stated beside the values", "conditions": "30 µM", "units": {"Percent Effect": "%"}, "values": [{"smiles": "O=c1nc(SCc2cccnc2)c2c(n1CCO)CCC2", "Percent Effect": 13.4}, {"smiles": "c1ccc(Cn2ccnc2CN2CCCC2c2noc(C3CC3)n2)cc1", "note": "(stereo not drawn)", "Percent Effect": -32.8}, {"smiles": "Cc1nc(N2CCCC2)nc2c1CCN(C(=O)CC1CC1)CC2", "Percent Effect": -20.8}, {"smiles": "O=C(O)CCc1cccc(C2CCCN2Cc2ccc(F)c(F)c2)n1", "note": "(stereo not drawn)", "Percent Effect": 2.71}, {"smiles": "c1ccc(-c2nnn3c2COC(CNCC2CCOCC2)C3)cc1", "note": "(stereo not drawn)", "Percent Effect": -21.1}, {"smiles": "CC(C)n1c(=O)nc2n1C(=O)N(c1ccc(F)cc1)C2", "Percent Effect": 2.99}, {"smiles": "Cc1cc2n(n1)CC(CNCc1ccc(-n3cccn3)nc1)CN2", "note": "(stereo not drawn)", "Percent Effect": 3.5}, {"smiles": "Cn1cc(-c2nc(CN3CCN(CCO)CC3)cs2)cn1", "Percent Effect": 22.1}, {"smiles": "CC(NC(=O)C1=NN(C)C(=O)CC1)c1ccc(Cl)cc1Cl", "note": "(stereo not drawn)", "Percent Effect": -19.3}, {"smiles": "O=C(C1=CCCC1)N1C[C@H](Oc2cccnc2)[C@H]2OCCC[C@H]21", "Percent Effect": -10.5}, {"smiles": "CC(C)C(C(=O)N1CCCN(Cc2nccn2C)CC1)N1CCCC1", "note": "(stereo not drawn)", "Percent Effect": 27}, {"smiles": "Cc1cc2c(cc1C)C(NCc1nnc3n1CCCCC3)CCCO2", "note": "(stereo not drawn)", "Percent Effect": -2.95}, {"smiles": "CN(C)c1nc2c(c(=O)[nH]1)CCN(C(=O)c1cccc3nccnc13)C2", "Percent Effect": -35}, {"smiles": "c1ccc2sc(CN3CCCC3c3noc(C4CC4)n3)nc2c1", "note": "(stereo not drawn)", "Percent Effect": 3.03}, {"smiles": "OCCn1cc(CN2CCN(CCOc3ccccc3F)CC2)cn1", "Percent Effect": 24.4}, {"smiles": "O=C(c1cnoc1)N1CCC[C@]2(C[C@@H](OCc3ccccn3)CO2)C1", "Percent Effect": -20.4}, {"smiles": "O=C(c1cc(C2CC2)[nH]n1)N1CCCC(n2cncn2)C1", "note": "(stereo not drawn)", "Percent Effect": 12.1}, {"smiles": "Cc1noc(C2CCN(C(=O)c3ccc(NC4CC4)nc3)CC2)n1", "Percent Effect": -7.73}, {"smiles": "CC1CCCCN1Cc1ccc(-c2ccccc2C(=O)O)cc1", "note": "(stereo not drawn)", "Percent Effect": 25}, {"smiles": "Cn1ccnc1CN(CCCO)C1CCCc2ccccc21", "note": "(stereo not drawn)", "Percent Effect": 8.83}, {"smiles": "Cc1noc(C)c1CN1CCc2nn(C(C)C)c(=O)cc2C1", "Percent Effect": -14}, {"smiles": "O=C(c1cc(COc2ccc3c(c2)OCO3)[nH]n1)N1CC=CC1CO", "note": "(stereo not drawn)", "Percent Effect": -30.9}, {"smiles": "CCn1c(C(=O)N2CCN(CC(C)O)CC2)cc2ccccc21", "note": "(stereo not drawn)", "Percent Effect": -48.2}, {"smiles": "O=C(NCc1ccccc1CN1CCC(O)CC1)Nc1cccnc1", "Percent Effect": -12.1}, {"smiles": "O[C@]1(c2ccccn2)CC[C@@H]2CN(Cc3cccc4ncccc34)C[C@@H]21", "Percent Effect": -21.3}, {"smiles": "COCCN(Cc1nc2c(cnn2C)c(=O)[nH]1)Cc1ccco1", "Percent Effect": 22.5}, {"smiles": "O=C(CSCC1CC1)N1CCCC(c2nccn2Cc2ccncc2)C1", "note": "(stereo not drawn)", "Percent Effect": 6.34}, {"smiles": "Cn1ncc2c(=O)[nH]c(CN(Cc3cccc(F)c3)C3CC3)nc21", "Percent Effect": 3.9}, {"smiles": "Cc1nc(C2CCCN2CC(=O)NCCOc2ccccc2)no1", "note": "(stereo not drawn)", "Percent Effect": -11.3}, {"smiles": "c1ccc(-n2ncc(CN3CCCC3Cn3cccn3)n2)cc1", "note": "(stereo not drawn)", "Percent Effect": 2.57}, {"smiles": "CCCS(=O)(=O)N1CCC2(CC1)CN(c1ccccn1)CCO2", "Percent Effect": -46.8}, {"smiles": "CC(C)C(=O)N1CCN(Cc2cc(-c3ccncc3)nn2C)CC1", "Percent Effect": -50.3}, {"smiles": "O=C(NC1CC1)N1CCc2ncnc(-c3ccncc3)c2CC1", "Percent Effect": -28.2}, {"smiles": "CC(C)CC(=O)N1CCc2nc(N3CCOCC3)nc(NC(C)C)c2C1", "Percent Effect": 6.88}, {"smiles": "CC(=O)c1c(F)cccc1N1CCC(Cc2cccnc2)CC1", "Percent Effect": -24.5}, {"smiles": "O=C1COC2(CCN(Cc3ccoc3)CC2)CN1c1ccsc1", "Percent Effect": -18.4}, {"smiles": "Cc1cnn(CCC(=O)N2CCCN(c3cccnn3)CC2)c1", "Percent Effect": -11.6}, {"smiles": "Cc1nc(-c2ccsc2)ccc1C(=O)NCCN1CCOCC1", "Percent Effect": -4.33}, {"smiles": "Cc1oc(C)c(C(=O)NCc2cccc(NC(=O)CN(C)C)c2)c1C", "Percent Effect": -39.7}]}]}
